Source: PubChem
This is a sample that favours compounds with a hit; in the whole collection about 3.3% have one here.
NPSR antagonist = blocks cAMP signaling of the human neuropeptide S receptor. CHO-NPSR cells, cAMP TR-FRET, antagonist mode. Q6W5P4. 220,000 tested, 1% active. AID 1461. Potency, µM (series often up to 38.3 µM), for inactives: at the top dose activity change, negative = inhibition, hits mostly inhibitors; also: nearly all actives have a fitted effect of over 50% in size
Target sequence (Q6W5P4 whole entry, looked up): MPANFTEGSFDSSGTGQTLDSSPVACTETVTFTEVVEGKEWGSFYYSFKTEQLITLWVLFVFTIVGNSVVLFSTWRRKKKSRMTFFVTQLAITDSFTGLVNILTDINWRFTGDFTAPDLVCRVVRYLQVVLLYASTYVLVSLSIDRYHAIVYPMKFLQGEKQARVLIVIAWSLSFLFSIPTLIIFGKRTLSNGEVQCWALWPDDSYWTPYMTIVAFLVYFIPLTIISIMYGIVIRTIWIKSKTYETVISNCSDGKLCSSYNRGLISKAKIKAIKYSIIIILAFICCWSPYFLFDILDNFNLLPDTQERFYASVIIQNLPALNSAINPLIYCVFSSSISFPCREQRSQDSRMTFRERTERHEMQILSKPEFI
Tau fluor cs = counter-screen for tau fibril formation inhibitors; tau K18 P301L Alexa594 fluorescence, heparin fibrillization; Potency, µM (highest dose often 57.7 µM), inactives show top-dose activity change, negative = decrease; 280,000 tested, 0.93% active; AID 1463; also: nearly all actives have a fitted effect of over 55% in size
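Human K18 P301L tau (15 uM unlabeled plus 0.24 uM Alexa 594-labeled, final) in 100 mM sodium acetate pH 7 was mixed with compound and 20 uM heparin and incubated 6 hr at 37 C.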
KinaseGlo FLuc = blocks Kinase-Glo luciferase, a counter-screen artifact. 200,000 tested, 0.28% active. Potency, µM (highest dose often 38.3 µM), for the others: top-dose activity change, negative = inhibition, actives largely listed as inhibitors. Kinase-Glo luciferase, ATP luminescence, 8 min; also: nearly all actives have a fitted effect of over 60% in size
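Recombinant Kinase-Glo luciferase, 10 uM ATP (linear range), luciferin; imidazole pH 7.2 / KCl / MgCl2 / Tween / BSA buffer; 8 min RT; luminescence.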
Tau fibril FP = inhibitors of human tau fibril formation | K18 P301L tau heparin fibrillization, Alexa594 FP, 6 h | Potency, µM (top dose mostly 57.7 µM), without a hit: at the highest dose activity, negative = inhibition, most hits filed as inhibitors | 280,000 tested, 0.39% active; also: nearly all actives have a fitted effect of over 55% in size
Target sequence (P10636 561-689 P618L limits assumed): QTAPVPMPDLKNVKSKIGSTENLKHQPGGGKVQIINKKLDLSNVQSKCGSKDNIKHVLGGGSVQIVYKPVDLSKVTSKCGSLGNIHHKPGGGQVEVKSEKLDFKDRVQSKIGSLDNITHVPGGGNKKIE
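K18 P301L tau (15 uM unlabeled/0.24 uM Alexa 594-labeled, final) + compound + heparin 20 uM final; 100 mM NaOAc pH 7; 6 hr 37 C; ThT 30 uM final added, 1 hr RT; FP ex 555/em 632 nm.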
Tau ThT inhib = inhibitors of human tau fibril formation, thioflavin T binding; P10636; recombinant tau K18 P301L (four-repeat tau fragment), heparin-induced fibrillization, ThT fluorescence; Potency, µM (top dose mostly 57.4 µM), without a hit: at the top dose activity, negative = inhibition, usual class: inhibitors; 270,000 tested, 2.1% active; AID 1460; also: nearly all actives have a fitted effect of over 55% in size
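Aggregation was driven by heparin (20 uM final) acting on recombinant tau […] bearing P301L in 100 mM sodium acetate pH 7; fibrils were detected with Thioflavin T.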
The depositor's hits bear a star; ? = inconclusive; nt = no result shown; [ ] = dose if it differs, or a comment. Calls follow the shape of the dose curve; as a rule, active = well fitted curve in the direction sought with a large enough effect; inconclusive = small, poorly fitted or top-dose-only effect, or another doubt; inactive = no such curve, though single readings can be large; an effect the other way counts as inactive or inconclusive. % is scaled to controls: 0 for no effect and ±100 for the full control effect; potency is read from the fitted curve at half-maximal effect.

SMILES	NPSR antagonist	Tau fluor cs	KinaseGlo FLuc	Tau fibril FP	Tau ThT inhib
Cc1ccc(C(=O)c2sc(Nc3ccc(F)cc3)nc2N)c(C)c1	nt	16µM*[quencher]	nt	14%	-14%
Cc1ccc(-c2nn(-c3ccccc3)cc2/C=C2\SC(=S)N(CC(=O)O)C2=O)cc1	13µM*	-12%	nt	-4%	18µM*
Cc1nc(Nc2ccc(C(=O)O)cc2)nc(Nc2ccc(C(=O)O)cc2)c1[N+](=O)[O-]	18%	-8%	3%	0%	?
N#CC1CC(c2ccc([N+](=O)[O-])cc2)=NN1c1ccc([N+](=O)[O-])cc1 (stereo not drawn)	-15%	?	1%	13%	3.2µM*
COC(=O)C1=C(C)N(Cc2cccnc2)C(=O)/C1=C\c1sccc1C	43%	-28%	-1%	3%	14µM*
O=C(Nc1nc2ccccc2[nH]1)c1ccc(F)cc1	-8%[46.1 µM]	-3%	?	2%	7%
COCCN=C1NN=C(c2ccc(NC(C)=O)cc2)CS1	7%	-27%	3%	?	28µM*
CSc1ccc(-c2nc3cccc(C)n3c2Nc2ccc(Cl)cc2)cc1	nt	?	nt	10%	-10%
O=C1C(NS(=O)(=O)c2cccs2)=C(N2CCOCC2)C(=O)c2ccccc21	?	?	nt	?	16µM*
Nc1ccc2ncccc2c1N	23%	?	-7%	?	25µM*
CCCC/C=C/C(NC(=O)C(C)(C)C)c1ccccc1 (stereo not drawn)	nt	-6%	-3%	2%	2%
O=C(O)c1cc(N=Nc2c(O)ccc3ccccc23)cc(C(=O)O)c1	-7%	-11%	-13%	-4%	16µM*
CCc1cccc(NC(=O)CSc2ncc3c(n2)-c2ccccc2N(CC)S3(=O)=O)c1	nt	?	nt	?	-13%
Cc1ccc(NC(=O)CCC(=O)N2Cc3ccccc3Oc3ncccc32)cc1Cl	nt	-25%	nt	0%	2%
N#CC1(C#N)CC(C=O)=C(N)C1(C#N)CC(=O)c1ccc(F)cc1 (stereo not drawn)	0%[46.1 µM]	?	-1%	?	14µM*
CCN(CC)c1ccc(/C=C2\C(=O)N(c3nnc(C)c(=O)[nH]3)N=C2C)cc1	?	6%	nt	?	7.9µM*
COc1cc(/C=C2/C(=O)c3cccc([N+](=O)[O-])c3C2=O)c(Br)cc1O	10µM*	?	11µM*	?	13µM*
Cc1ccc(-c2cc(-c3ccccc3)c3c(N)c(S(C)(=O)=O)sc3n2)cc1	-4%[46.1 µM]	-29%	9%	-20%	?
N/C(=N\OC(=O)c1ccc(Cl)cc1Cl)c1ccccn1	52%	-2%	11µM*	-1%	?
Cc1nc(C)c(-c2csc(Nc3ccc(F)cc3)n2)s1	-52%	20µM*[quencher]	2%	?	?
COCC(=O)Nc1cc(Cl)ccc1C	17%	-6%	-1%	-3%	-6%
Cc1ccc(C(C[N+](=O)[O-])c2c(-c3ccccc3O)[nH][nH]c2=O)cc1 (stereo not drawn)	17%	-22%	0%	?	18µM*
Cc1ccccc1NC(=O)COC(=O)c1ccc(S(C)(=O)=O)c([N+](=O)[O-])c1	-46%	?	2%	-2%	13µM*
Cc1ccccc1C1=CCN(c2ncc(NC(=O)c3ccc(Cl)cc3)cc2C(=O)O)CC1	nt	-28%	nt	?	14µM*
Cc1ccc(NC(=O)C2CCCN2S(=O)(=O)c2ccc3c(c2)CCCC(=O)N3)cc1C (stereo not drawn)	nt	-15%	nt	-2%	-8%
SMILES	NPSR antagonist	Tau fluor cs	KinaseGlo FLuc	Tau fibril FP	Tau ThT inhib
Cn1c(N=Nc2ccccc2)nc2ccccc21	-52%	2%	0.89µM*	1%	5%
COc1ccc(C(=O)c2sc3nc(-c4ccccc4)ccc3c2N)cc1	-29%	10µM*[quencher]	-5%	-18%	?
O=C(N/N=C/c1ccc2c(c1)OCO2)c1cccs1	11%	-5%	13µM*	5%	?
O=C(CSc1nnc(SCc2ccc(Cl)cc2)s1)N/N=C/c1c[nH]c2ccccc12	-31%	?	-6%	?	0%
Cc1cc(N)c2ccccc2n1	11%	3%	-3%	0%	3%
CCN1/C(=C/C(C)=C/c2sc3ccccc3[n+]2CC)Sc2ccccc21	?	0.45µM*[fluorescent]	?	?	1.6µM*
O=C(Cn1c(=O)n(Cc2ccc(C(=O)NCc3ccccc3Cl)cc2)c(=O)c2ccccc21)Nc1ccc(F)cc1	nt	-18%	nt	?	7%
C=C[C@@]1(C)CC[C@H](O)[C@H]2C(=O)CCC[C@@H]21	nt	-1%	1%	6%	-1%
O=C(O)CCSC1=NCCN1	nt	nt	-4%[7.66 µM]	nt	nt
COc1cccc(/C=N/Nc2snc(SC)c2C#N)c1	-22%[46.1 µM]	?	-3%	5%	?
Cc1ccc(Cn2cnc3nc4c(cc3c2=O)CC(C)CC4)cc1 (stereo not drawn)	nt	-7%	nt	-2%	-13%
CCOC(=O)CSc1nc(Nc2ccc3c(c2)OCO3)c2ccccc2n1	-10%[46.1 µM]	13µM*[quencher]	-2%	14%	?
Cc1sc2nc3c4ccccc4c(NCc4ccco4)nn3c(=O)c2c1C	?	?	-5%	35µM*	25µM*
CC(=O)N1CCCc2cc(S(=O)(=O)N3CCCC(C(=O)Nc4cccc(Cl)c4C)C3)ccc21 (stereo not drawn)	nt	-16%	nt	9%	-12%
CCOC(=O)c1c(-c2cccs2)csc1NC(=O)CC(C)C	?	-11%	-4%	-7%	-11%
CCCc1nc2ccccc2c(C(=O)OCC(=O)Nc2cccc(S(=O)(=O)N3CCOCC3)c2)c1CC	-16%[46.1 µM]	?	0%	?	-8%
O=C(COc1ccccc1[N+](=O)[O-])Nc1ccc(NC(=O)c2cc3ccccc3o2)cc1	29%	-19%	1%	-1%	?
Nc1nnc(-c2ccco2)s1	1%[46.1 µM]	-9%	-3%	-1%	-6%
CCOC(=O)CNc1ccc2c(c1)OCO2	-6%[46.1 µM]	-28%	2%	?	32µM*
CCCCc1nn2c(=O)cc(COC(=O)c3ccc(NC(=O)c4cccc(OC)c4)cc3)nc2s1	nt	-2%	nt	2%	-4%
CC(=O)c1cc(C(=O)Nc2ccc(C(=O)O)cc2)oc1C	2%[46.1 µM]	-2%	-3%	5%	-4%
COc1ccc(NC(=O)N2CCCC3(CCN(C(=O)c4cccn4C)CC3)C2)cc1	nt	nt	-4%	nt	nt
